What was measured:
[1] = molecular target: Calcium/calmodulin-dependent protein kinase type II subunit alpha (Homo sapiens) (UniProt Q9UQM7); conditions: at 1 µM;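 note: reported value is a mean percent inhibition of CAMK2A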
[2] = molecular target: Calcium/calmodulin-dependent protein kinase type II subunit delta (Homo sapiens) (UniProt Q13557); conditions: at 0.1 µM
[3] = molecular target: Calcium/calmodulin-dependent protein kinase type II subunit delta (Homo sapiens) (UniProt Q13557); conditions: at 1 µM
[4] = molecular target: T1, Calcium/calmodulin-dependent protein kinase type IV (Homo sapiens) (UniProt Q16566); conditions: at 0.1 µM
T1 sequence (whole entry): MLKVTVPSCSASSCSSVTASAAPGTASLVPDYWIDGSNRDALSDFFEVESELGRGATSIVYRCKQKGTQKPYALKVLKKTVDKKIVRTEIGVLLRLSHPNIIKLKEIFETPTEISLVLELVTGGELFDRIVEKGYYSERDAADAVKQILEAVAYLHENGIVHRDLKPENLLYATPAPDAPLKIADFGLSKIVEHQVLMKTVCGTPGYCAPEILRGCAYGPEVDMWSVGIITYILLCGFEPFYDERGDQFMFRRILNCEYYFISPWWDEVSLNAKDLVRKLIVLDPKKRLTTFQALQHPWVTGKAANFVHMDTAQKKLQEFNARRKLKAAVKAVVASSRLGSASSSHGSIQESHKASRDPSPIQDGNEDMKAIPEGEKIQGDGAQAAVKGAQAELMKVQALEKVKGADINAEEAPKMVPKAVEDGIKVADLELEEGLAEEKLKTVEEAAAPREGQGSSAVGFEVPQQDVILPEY

[5] = molecular target: T1, Calcium/calmodulin-dependent protein kinase type IV (Homo sapiens); conditions: at 1 µM
[6] = molecular target: T2, Serine/threonine-protein kinase Chk1 (Homo sapiens) (UniProt O14757); conditions: at 0.1 µM
T2 sequence (whole entry): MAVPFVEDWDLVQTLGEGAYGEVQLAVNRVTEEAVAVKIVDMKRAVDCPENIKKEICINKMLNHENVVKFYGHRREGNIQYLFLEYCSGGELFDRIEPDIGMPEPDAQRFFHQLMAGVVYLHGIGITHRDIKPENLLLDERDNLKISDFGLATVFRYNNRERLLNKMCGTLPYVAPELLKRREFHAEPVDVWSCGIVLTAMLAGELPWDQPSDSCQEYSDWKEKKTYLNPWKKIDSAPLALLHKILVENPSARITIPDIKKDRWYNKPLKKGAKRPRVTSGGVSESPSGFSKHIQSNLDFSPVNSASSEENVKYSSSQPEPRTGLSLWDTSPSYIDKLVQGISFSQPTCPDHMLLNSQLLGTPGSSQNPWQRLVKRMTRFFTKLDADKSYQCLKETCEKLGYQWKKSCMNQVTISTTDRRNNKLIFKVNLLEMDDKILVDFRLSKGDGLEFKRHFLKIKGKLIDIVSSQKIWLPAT

[7] = molecular target: T2, Serine/threonine-protein kinase Chk1 (Homo sapiens); conditions: at 1 µM
[8] = molecular target: Serine/threonine-protein kinase Chk2 (Homo sapiens) (UniProt O96017); conditions: at 0.1 µM
Chain of Serine/threonine-protein kinase Chk2 (Homo sapiens) (O96017 whole entry): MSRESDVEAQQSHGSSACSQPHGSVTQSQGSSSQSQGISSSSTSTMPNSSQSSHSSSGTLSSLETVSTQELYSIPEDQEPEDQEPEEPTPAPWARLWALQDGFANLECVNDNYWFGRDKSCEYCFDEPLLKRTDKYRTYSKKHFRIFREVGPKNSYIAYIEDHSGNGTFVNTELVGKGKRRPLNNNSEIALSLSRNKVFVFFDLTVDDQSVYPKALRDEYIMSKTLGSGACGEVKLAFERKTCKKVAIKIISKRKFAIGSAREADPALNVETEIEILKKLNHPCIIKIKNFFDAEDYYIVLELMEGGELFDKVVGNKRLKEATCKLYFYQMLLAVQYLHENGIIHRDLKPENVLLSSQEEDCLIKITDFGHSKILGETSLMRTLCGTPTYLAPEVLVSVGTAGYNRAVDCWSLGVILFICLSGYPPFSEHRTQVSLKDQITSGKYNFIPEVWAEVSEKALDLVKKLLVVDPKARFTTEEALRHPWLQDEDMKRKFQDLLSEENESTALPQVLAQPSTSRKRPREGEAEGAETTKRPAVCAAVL

[9] = molecular target: Serine/threonine-protein kinase Chk2 (Homo sapiens) (UniProt O96017); conditions: at 1 µM
[10] = molecular target: Death-associated protein kinase 1 (Homo sapiens) (UniProt P53355); conditions: at 0.1 µM
Chain of Death-associated protein kinase 1 (Homo sapiens) (P53355 whole entry, looked up): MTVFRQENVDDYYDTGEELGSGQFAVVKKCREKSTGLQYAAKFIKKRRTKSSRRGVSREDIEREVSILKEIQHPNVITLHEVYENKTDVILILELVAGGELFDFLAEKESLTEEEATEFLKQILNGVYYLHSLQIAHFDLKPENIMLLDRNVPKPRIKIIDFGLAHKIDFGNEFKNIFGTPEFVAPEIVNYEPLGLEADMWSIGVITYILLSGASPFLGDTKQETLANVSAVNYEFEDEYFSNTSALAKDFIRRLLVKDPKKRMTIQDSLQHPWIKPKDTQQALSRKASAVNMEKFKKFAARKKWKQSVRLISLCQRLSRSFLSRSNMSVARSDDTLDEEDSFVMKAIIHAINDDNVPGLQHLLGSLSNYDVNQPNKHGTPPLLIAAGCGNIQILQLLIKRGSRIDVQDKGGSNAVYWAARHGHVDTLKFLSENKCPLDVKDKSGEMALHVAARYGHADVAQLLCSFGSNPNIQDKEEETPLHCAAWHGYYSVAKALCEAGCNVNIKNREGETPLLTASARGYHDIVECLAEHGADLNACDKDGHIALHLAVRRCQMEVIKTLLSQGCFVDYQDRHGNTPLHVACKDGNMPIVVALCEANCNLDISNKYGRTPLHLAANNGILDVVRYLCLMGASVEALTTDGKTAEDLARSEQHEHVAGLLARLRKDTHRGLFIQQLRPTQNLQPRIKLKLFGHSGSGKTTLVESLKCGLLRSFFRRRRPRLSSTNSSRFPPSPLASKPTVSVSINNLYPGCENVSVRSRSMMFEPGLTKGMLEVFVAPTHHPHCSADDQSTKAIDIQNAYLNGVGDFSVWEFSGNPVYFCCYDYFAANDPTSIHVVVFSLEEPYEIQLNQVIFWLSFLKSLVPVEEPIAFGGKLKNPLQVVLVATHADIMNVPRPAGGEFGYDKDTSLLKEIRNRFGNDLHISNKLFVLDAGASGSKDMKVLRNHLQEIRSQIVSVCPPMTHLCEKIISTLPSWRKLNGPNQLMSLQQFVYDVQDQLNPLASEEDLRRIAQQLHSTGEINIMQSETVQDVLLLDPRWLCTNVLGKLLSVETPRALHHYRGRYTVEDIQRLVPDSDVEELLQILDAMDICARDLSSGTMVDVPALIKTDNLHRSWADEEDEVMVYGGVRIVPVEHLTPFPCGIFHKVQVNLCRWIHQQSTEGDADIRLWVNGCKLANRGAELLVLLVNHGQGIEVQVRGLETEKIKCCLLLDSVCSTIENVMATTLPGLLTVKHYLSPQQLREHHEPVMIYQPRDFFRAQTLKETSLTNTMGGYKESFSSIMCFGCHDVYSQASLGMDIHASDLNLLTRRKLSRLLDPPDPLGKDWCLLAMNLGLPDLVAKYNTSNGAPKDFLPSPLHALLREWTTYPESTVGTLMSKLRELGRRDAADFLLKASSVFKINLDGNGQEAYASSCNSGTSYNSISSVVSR

[11] = molecular target: Death-associated protein kinase 1 (Homo sapiens) (UniProt P53355); conditions: at 1 µM
[12] = molecular target: T3, Serine/threonine-protein kinase DCLK2 (Homo sapiens) (UniProt Q8N568); conditions: at 0.1 µM
T3 sequence (whole entry): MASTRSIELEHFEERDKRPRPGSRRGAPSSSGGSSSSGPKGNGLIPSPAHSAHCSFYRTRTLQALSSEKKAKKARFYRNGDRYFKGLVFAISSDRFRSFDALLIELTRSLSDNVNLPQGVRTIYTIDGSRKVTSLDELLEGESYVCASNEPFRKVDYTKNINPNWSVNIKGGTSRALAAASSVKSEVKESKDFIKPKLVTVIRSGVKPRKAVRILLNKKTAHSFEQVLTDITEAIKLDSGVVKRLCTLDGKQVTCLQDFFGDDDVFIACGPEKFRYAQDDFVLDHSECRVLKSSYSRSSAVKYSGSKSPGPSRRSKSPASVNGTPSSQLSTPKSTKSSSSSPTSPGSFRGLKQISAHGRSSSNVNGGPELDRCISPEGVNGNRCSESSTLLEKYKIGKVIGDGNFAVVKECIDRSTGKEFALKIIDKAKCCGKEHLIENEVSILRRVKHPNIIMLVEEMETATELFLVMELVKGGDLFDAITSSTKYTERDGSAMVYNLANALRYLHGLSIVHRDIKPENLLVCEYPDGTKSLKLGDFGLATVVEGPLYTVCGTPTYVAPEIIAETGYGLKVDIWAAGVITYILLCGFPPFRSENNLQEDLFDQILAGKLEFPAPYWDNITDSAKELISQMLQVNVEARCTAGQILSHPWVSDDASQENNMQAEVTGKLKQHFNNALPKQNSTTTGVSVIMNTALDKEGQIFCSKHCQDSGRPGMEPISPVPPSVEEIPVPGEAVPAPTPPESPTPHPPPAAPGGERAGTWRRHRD

[13] = molecular target: T3, Serine/threonine-protein kinase DCLK2 (Homo sapiens); conditions: at 1 µM
[14] = molecular target: MAP kinase-activated protein kinase 2 (Homo sapiens) (UniProt P49137); conditions: at 0.1 µM
Chain of MAP kinase-activated protein kinase 2 (Homo sapiens) (P49137 whole entry, looked up): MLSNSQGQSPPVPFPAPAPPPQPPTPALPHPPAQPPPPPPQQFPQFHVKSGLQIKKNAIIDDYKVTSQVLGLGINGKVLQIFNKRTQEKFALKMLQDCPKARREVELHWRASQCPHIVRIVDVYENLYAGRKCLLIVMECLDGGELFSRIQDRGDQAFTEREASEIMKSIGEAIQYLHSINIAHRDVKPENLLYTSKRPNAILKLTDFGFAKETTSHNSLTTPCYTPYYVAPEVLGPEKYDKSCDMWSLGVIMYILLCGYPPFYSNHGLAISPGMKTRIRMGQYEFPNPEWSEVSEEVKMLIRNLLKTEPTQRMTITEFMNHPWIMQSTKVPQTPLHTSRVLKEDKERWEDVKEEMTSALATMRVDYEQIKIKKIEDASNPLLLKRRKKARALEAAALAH

[15] = molecular target: MAP kinase-activated protein kinase 2 (Homo sapiens) (UniProt P49137); conditions: at 1 µM
[16] = molecular target: MAP kinase-activated protein kinase 3 (Homo sapiens) (UniProt Q16644); conditions: at 0.1 µM
[17] = molecular target: MAP kinase-activated protein kinase 3 (Homo sapiens) (UniProt Q16644); conditions: at 1 µM
[18] = molecular target: Serine/threonine-protein kinase MARK1 (Homo sapiens) (UniProt Q9P0L2); conditions: at 0.1 µM
Chain of Serine/threonine-protein kinase MARK1 (Homo sapiens) (Q9P0L2 whole entry, looked up): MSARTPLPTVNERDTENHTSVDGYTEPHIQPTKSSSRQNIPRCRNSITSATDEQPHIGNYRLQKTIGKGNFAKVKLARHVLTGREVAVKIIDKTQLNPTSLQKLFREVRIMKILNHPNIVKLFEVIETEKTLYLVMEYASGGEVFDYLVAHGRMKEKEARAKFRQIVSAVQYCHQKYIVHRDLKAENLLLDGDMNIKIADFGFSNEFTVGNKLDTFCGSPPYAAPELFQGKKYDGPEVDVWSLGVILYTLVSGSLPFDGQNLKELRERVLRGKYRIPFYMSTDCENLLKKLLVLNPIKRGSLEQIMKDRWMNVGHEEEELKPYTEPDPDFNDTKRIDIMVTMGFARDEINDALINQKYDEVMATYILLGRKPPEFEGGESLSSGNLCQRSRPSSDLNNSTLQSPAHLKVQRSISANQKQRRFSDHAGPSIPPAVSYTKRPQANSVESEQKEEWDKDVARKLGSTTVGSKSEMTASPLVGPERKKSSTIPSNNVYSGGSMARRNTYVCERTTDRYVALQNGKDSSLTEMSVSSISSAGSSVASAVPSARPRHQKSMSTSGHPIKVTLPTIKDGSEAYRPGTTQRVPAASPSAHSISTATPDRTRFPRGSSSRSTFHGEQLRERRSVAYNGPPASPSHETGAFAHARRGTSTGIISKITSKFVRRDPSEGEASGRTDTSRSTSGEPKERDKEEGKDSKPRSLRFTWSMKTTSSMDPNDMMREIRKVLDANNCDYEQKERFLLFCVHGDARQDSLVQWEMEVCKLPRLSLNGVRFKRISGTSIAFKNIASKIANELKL

[19] = molecular target: Serine/threonine-protein kinase MARK1 (Homo sapiens) (UniProt Q9P0L2); conditions: at 1 µM
[20] = molecular target: MAP/microtubule affinity-regulating kinase 3 (Homo sapiens) (UniProt P27448); conditions: at 0.1 µM;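 note: mean percent inhibition of MARK3 kinase activity, measured within the GSK PKIS screening panel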
Chain of MAP/microtubule affinity-regulating kinase 3 (Homo sapiens) (P27448 whole entry, looked up): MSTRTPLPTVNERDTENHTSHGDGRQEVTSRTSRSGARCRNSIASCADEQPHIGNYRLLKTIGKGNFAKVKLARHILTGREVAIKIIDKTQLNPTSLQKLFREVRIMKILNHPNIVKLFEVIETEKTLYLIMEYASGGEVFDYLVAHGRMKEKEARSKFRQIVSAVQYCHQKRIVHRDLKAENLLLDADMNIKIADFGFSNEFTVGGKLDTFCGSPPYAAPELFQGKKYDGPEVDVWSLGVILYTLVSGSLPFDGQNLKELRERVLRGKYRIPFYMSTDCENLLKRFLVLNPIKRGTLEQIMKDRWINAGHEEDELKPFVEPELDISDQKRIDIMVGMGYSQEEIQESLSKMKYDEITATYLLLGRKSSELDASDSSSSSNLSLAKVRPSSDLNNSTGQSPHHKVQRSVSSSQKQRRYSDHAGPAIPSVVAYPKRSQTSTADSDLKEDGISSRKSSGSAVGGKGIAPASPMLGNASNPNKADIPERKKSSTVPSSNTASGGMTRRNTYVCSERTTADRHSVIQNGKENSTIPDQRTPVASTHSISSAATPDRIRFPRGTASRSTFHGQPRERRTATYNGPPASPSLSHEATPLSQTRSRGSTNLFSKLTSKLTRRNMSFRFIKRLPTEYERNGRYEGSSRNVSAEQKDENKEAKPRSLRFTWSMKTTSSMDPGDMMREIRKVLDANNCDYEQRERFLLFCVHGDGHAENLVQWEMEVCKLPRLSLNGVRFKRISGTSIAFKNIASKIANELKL

Chain of Calcium/calmodulin-dependent protein kinase type II subunit alpha (Homo sapiens) (Q9UQM7 whole entry): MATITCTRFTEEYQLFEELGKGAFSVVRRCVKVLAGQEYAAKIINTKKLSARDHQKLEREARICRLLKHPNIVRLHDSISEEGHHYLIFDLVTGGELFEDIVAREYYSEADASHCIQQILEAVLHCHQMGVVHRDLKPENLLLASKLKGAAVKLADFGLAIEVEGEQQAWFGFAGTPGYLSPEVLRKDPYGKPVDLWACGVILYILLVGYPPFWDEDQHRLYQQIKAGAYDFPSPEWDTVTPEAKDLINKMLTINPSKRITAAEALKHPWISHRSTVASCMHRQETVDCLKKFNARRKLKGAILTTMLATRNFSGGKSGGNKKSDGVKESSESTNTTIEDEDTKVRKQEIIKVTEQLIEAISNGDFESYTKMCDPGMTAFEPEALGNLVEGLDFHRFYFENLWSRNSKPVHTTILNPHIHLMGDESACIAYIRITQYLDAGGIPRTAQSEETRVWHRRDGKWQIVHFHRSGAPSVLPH
Chain of Calcium/calmodulin-dependent protein kinase type II subunit delta (Homo sapiens) (Q13557 whole entry): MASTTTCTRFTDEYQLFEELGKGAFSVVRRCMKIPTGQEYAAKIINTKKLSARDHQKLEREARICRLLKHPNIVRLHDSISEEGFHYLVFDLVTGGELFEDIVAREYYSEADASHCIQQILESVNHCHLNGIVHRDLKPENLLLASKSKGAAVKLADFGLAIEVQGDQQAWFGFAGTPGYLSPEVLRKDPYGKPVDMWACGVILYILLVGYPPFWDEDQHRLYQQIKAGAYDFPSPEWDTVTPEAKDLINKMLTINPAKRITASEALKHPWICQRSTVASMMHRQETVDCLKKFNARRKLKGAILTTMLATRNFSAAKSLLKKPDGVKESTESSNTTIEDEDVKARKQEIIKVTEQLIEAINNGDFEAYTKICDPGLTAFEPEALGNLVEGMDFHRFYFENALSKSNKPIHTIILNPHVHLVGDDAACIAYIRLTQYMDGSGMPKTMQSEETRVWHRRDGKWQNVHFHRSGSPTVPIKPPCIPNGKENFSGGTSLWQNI

SMILES | inhibition [1] | inhibition [2] | inhibition [3] | inhibition [4] | inhibition [5] | inhibition [6] | inhibition [7] | inhibition [8] | inhibition [9] | inhibition [10] | inhibition [11] | inhibition [12] | inhibition [13] | inhibition [14] | inhibition [15] | inhibition [16] | inhibition [17] | inhibition [18] | inhibition [19] | inhibition [20]
CCS(=O)(=O)c1ccc(OC)c(Nc2ncc(-c3cccc(OC)c3)o2)c1 | 6.74% | 1.91% | 9.35% | -0.13% | 1.2% | 1.44% | 3.19% | 1.56% | 2.17% | 2.65% | 4.19% | 0.56% | -0.14% | 0.86% | 0.67% | 1.43% | 3.53% | 1.2% | 2.37% | 3.96%
CS(=O)(=O)CCNCc1nc(-c2ccc3ncnc(Nc4ccc(OCc5cccc(C(F)(F)F)c5)cc4)c3c2)cs1 | 2.45% | 2.93% | 3.53% | 0.68% | 1.44% | 1.74% | 5.07% | 1.74% | 5.27% | 3.32% | 2.59% | -1.01% | 0.18% | 0.97% | 1.7% | 2.23% | 2.67% | 1% | 1.98% | 0.8%
c1ccc(Cc2nc3ccc(Nc4ncnc5ccccc45)cc3[nH]2)cc1 | 2% | 1.68% | 2.41% | -2.03% | -1.81% | 2.86% | 9.39% | 1.71% | 5.02% | 3.43% | 5.17% | -0.21% | 1.02% | 1.39% | 1.85% | 3.82% | 4.05% | 1.85% | 6.13% | 1.67%
NS(=O)(=O)c1cccc(-c2cc3ccncc3cc2OCc2ccccc2)c1 | 4.81% | 4.83% | 5.07% | 0.13% | -0.46% | 5.29% | 6.26% | 3.17% | 5.38% | 6.37% | 7.29% | 0.9% | 0.91% | 2.83% | 3.32% | 4.06% | 3.27% | 5.91% | 9.52% | 5.98%
COC(=O)Nc1nc2cc(Oc3ccc(NC(=O)Nc4cccc(Br)c4)cc3)ccc2[nH]1 | 2.07% | 1.97% | 3.53% | 1.41% | 2.33% | 2.14% | 2.72% | 1.92% | 2.2% | 2.43% | 2.38% | -0.32% | 4.24% | 1.26% | 1.19% | 4.95% | 6.43% | 1.41% | 1.86% | 3.56%
NS(=O)(=O)c1ccc(N/N=C2\C(=O)Nc3ccc(Cl)cc32)cc1 | 4.05% | 2.98% | 4.81% | -0.73% | -3.41% | -3.35% | -2.04% | -2.37% | 0.53% | -4% | -3.71% | 0.73% | 1% | -0.88% | -0.73% | -2.03% | -2.76% | 3.26% | 11.4% | 4.4%
